# PubChem BioAssay AID624115 (Johns Hopkins Ion Channel Center, 2012)
# The whole screen tested about 4,000 compounds, of which about 350 (8.8%) were called active.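 Rule for the calls: active = calcium fluorescence ratio at least three times the spread of buffer wells, meaning a non-specific response in parental cells; inactive = the rest.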 The list is a sample of the results.
# Experiment: calcium response in parental HEK293 cells, primary screen, counter-screen for MrgX1 agonist project, cell-based, Fluo-4 calcium flux, duplicate, agonist mode (AID 624115)
# Conditions: parental HEK293, Fluo-4 calcium fluorescence (FDSS), at 10 µM; hits give high values
row,Structure (SMILES),fluorescence ratio F(max-min)/F0
1,Cc1cc(=O)oc2cc(NC(=O)C3CC(=O)N(Cc4ccccc4)C3)ccc12 (configuration not stated),inactive
2,CC(C)(C)Nc1c(-c2cccs2)nc2ccccn12,inactive
3,O=C(Cn1c(-c2cncs2)nc2ccccc21)NC1CCCC1,inactive
4,COc1ccccc1N(CC(=O)N1CCCCC1)S(=O)(=O)c1ccccc1,78.4 (active)
5,CCOC(=O)Cc1csc(SCc2cc(=O)oc3cc(O)ccc23)n1,inactive
6,COC(=O)c1sccc1NS(=O)(=O)c1ccc(F)cc1F,inactive
7,Cc1ccc(Cc2cnc(N)s2)o1,inactive
8,Cc1cccc(NC(=O)COc2ccccc2C)n1,inactive
9,COc1cc2c(cc1O)C(SC)=NC(C)(C)C2,inactive
10,Clc1ccc(C=NC23CN4CN(CN(C4)C2)C3)cc1,inactive
11,COc1ccc(C(=O)NC(=S)NNC(=O)CCc2ccccc2)cc1,101 (active)
12,Cc1ccc2nc(Nc3ccccc3)cc(C)c2c1,inactive
13,Cc1ccc2c(c1)c1ncnc(N3CCc4ccccc4C3)c1n2C,inactive
14,S=C(NCc1ccc(Cl)cc1)NC12CC3CC(CC(C3)C1)C2,inactive
15,CC(=O)Nc1ccc(OC(=O)COc2ccc(Br)cc2)cc1,inactive
16,Cc1cc2ncn(CCCCOc3ccccc3)c2cc1C,inactive

row,Structure (SMILES),fluorescence ratio F(max-min)/F0
1,Brc1ccccc1C1Nc2cccc3cccc(c23)N1,inactive
2,CCOC(=O)c1c(NC(=O)CNC2CCCc3ccccc32)sc(C(N)=O)c1C (configuration not stated),inactive
3,CCCCCCCCCCOC(=O)Cn1c(COc2cccc(OC)c2)[n+](C)c2ccccc21,inactive
4,Fc1ccc2[nH]c3c(N4CCSCC4)ncnc3c2c1,51.9 (active)
5,Cc1nc(C)c(-c2csc(NCCc3ccccc3)n2)s1,51.5 (active)
6,C(=N\n1cnnc1)/c1cccnc1,inactive
7,O=C(Oc1ccc(C(=S)N2CCOCC2)cc1)c1ccc(F)cc1,inactive
8,CCOc1ccccc1C1CC(c2ccc(Cl)cc2)Nc2nc(N)nn21 (configuration not stated),inactive
9,Cc1c(C(=O)N2CCN(c3ccc(F)cc3)CC2)oc2c1C(=O)CCC2,inactive
10,Cc1ccc(-n2[nH]c(C)c(/C=N/N3C(=O)c4cccc5cccc(c45)C3=O)c2=O)cc1,110 (active)
11,OCCn1c(-c2ccccc2)csc1=Nc1ccccc1,inactive
12,CCOC(=O)c1[nH]c2ccc(C)cc2c1N=C(C)N(C)C,46.4 (active)
13,Cc1c(C)c2c(OCC(=O)N[C@@H](C(=O)O)c3ccccc3)cc3c(c2oc1=O)CCC(C)(C)O3,inactive
14,CCC1CCCCN1CCNC(=O)c1[nH]c(C)c(C(C)=O)c1C (configuration not stated),inactive
15,CCCCCCCCCCOC(=O)Cn1c(COc2ccc(C)cc2)[n+](C)c2ccccc21,inactive
16,COc1ccc(C(=O)NC2CCCc3c2cnn3-c2cccc(C)c2C)c(OC)n1 (configuration not stated),inactive
